Measured values published in ChEMBL document CHEMBL3988442, “University of Dundee, Small-Polar-MMV Screening Library” (2021).
For some assays here: Entries with a potency or affinity are not part of this list.

Assays:
Set-up in all cases: scale not given: direction of the effect not stated beside the values
[1] = molecular target: Protein translocase subunit SecA (Escherichia coli (strain K12)) (UniProt P10408); assay: Assay to Identify E. coli SecA ATPase Inhibitors; format: functional; conditions: 30 µM
Protein translocase subunit SecA (Escherichia coli (strain K12)), sequence (P10408 whole entry): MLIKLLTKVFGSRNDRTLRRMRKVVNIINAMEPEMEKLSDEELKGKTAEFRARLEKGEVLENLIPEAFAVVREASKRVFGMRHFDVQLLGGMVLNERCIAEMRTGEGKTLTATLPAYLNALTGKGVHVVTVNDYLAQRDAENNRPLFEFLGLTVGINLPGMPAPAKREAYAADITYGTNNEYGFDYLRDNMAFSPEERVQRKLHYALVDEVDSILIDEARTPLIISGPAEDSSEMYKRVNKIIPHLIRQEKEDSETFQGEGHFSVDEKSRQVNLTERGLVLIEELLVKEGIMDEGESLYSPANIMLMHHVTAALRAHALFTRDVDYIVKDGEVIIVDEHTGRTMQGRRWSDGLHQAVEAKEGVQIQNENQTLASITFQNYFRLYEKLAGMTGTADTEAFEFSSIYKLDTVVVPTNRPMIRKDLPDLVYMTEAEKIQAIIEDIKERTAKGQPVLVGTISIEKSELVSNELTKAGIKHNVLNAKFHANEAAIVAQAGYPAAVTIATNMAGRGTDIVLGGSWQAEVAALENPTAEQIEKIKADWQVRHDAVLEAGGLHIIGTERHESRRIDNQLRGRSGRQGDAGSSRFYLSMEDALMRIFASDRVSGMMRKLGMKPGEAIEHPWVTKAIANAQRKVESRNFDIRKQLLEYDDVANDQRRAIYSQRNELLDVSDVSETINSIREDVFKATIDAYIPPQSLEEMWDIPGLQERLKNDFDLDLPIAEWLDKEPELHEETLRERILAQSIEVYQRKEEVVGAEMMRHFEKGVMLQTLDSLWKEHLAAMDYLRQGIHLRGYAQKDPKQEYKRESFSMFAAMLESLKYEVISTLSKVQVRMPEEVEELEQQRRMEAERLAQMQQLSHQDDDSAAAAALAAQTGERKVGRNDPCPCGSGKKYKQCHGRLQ

[2] = molecular target: T1, Ubiquitin-activating enzyme e1, putative (Leishmania donovani (strain BPK282A1)) (UniProt E9BSI1); assay: Leishmania donovani Ubiquitin Activating Enzyme (LdE1); format: functional; conditions: 30 µM
T1 sequence (whole entry): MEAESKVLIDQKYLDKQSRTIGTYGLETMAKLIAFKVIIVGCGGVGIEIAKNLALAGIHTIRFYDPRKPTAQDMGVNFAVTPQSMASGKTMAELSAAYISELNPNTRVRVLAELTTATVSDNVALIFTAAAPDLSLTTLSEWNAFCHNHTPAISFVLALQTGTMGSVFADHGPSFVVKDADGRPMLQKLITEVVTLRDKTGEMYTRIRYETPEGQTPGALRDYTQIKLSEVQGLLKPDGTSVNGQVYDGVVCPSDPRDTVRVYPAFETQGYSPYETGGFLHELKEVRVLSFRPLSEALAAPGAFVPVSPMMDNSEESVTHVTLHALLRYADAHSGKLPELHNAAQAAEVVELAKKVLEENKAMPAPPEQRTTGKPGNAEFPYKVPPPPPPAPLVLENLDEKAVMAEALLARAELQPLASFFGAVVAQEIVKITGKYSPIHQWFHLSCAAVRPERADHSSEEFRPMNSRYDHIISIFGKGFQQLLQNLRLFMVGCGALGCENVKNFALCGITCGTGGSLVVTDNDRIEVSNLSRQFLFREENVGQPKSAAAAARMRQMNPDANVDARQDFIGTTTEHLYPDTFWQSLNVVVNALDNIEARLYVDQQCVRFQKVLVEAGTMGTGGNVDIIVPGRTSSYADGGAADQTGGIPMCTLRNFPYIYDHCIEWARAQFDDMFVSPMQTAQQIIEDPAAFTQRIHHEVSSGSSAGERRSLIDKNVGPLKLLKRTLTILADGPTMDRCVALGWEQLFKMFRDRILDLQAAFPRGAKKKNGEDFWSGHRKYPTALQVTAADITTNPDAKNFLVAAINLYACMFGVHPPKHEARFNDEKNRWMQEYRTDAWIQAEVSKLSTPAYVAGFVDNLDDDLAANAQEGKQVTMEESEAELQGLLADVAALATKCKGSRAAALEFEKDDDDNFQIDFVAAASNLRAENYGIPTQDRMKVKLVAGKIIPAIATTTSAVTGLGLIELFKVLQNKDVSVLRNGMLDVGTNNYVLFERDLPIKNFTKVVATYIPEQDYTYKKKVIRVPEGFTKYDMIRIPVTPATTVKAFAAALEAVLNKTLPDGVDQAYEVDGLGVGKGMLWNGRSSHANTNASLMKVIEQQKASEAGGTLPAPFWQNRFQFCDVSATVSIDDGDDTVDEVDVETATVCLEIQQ

[3] = molecular target: AMP-activated protein kinase, AMPK (Homo sapiens) (UniProt P54646+O43741+P54619+Q9UGJ0+Q9Y478+Q13131+Q9UGI9); assay: AMP-dependent Kinase enzyme assay. An in vitro enzyme assay that detects ADP turnover that is directly proportional to AMPK activity. This uses naive AMPK that is activated during the assay with MK-8722; format: functional; conditions: 30 µM
[4] = molecular target: Sialic acid-binding Ig-like lectin 9 (Homo sapiens) (UniProt Q9Y336); assay: Hs-Siglec9 ALPHAscreen SOP 20170721; conditions: 10 µM
Sialic acid-binding Ig-like lectin 9 (Homo sapiens), sequence (Q9Y336 whole entry): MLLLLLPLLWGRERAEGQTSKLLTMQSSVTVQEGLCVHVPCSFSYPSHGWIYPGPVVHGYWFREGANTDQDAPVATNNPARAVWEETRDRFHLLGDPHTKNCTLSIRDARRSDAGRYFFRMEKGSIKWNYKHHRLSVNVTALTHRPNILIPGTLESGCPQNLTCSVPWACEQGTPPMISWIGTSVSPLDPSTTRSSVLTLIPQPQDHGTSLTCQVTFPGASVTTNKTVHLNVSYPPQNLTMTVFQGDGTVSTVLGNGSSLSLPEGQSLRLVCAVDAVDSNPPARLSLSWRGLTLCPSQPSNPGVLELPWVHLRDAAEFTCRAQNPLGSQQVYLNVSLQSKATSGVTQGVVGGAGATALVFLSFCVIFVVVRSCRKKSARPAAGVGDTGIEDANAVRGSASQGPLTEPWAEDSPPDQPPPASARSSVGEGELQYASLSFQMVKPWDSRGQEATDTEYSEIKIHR

[5] = system: Trypanosoma cruzi; assay: Trypanosoma cruzi phosphomannomutase and mannose-1-phosphate guanylyltransferase assay; format: functional; conditions: 10 µM
[6] = molecular target: T2, Arginase-2, mitochondrial (Homo sapiens) (UniProt P78540); assay: in vitro enzyme assay to detect the production of urea directly proportional to the activity of Arginase II; format: functional; conditions: 33.3 µM; further: in the data most compounds retested in dose-response had high values
T2 sequence (whole entry): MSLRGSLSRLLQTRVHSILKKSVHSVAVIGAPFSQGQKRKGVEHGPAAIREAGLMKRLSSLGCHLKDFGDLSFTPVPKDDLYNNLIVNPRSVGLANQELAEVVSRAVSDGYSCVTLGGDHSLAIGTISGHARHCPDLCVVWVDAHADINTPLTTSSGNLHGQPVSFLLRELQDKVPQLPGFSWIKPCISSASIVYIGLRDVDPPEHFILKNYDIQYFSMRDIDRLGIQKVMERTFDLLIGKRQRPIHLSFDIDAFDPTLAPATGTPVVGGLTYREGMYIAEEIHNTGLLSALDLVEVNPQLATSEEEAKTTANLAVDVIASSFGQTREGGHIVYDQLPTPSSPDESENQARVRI

[7] = molecular target: T3, Proteasome subunit beta (Trypanosoma cruzi) (UniProt O96673); assay: Trypanosoma cruzi proteasome chymotrypsin-like activity (TcProtChymo) assay.; further: in the data most compounds retested in dose-response had high values; format: functional; conditions: 9.37 µM
T3 sequence (whole entry): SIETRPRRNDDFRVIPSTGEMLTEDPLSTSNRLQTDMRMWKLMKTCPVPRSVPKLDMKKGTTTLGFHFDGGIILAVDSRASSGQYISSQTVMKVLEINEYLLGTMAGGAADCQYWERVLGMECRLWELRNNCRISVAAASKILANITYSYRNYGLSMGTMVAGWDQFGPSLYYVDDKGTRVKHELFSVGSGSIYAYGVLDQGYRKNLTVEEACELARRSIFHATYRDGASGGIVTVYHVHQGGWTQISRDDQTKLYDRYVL

[8] = organism: Homo sapiens; assay: To identify inhibition of the IFN signalling (Jak-Stat) pathway via expression of an eGFP reporter gene under the control of an IFN-stimulated response element (ISRE) containing MxA promoter.; format: functional; conditions: 30 µM
[9] = molecular target: T4, Tyrosyl-tRNA synthetase, putative (Trypanosoma cruzi (strain CL Brener)) (UniProt Q4DSP6); assay: Trypanosoma cruzi tyrosyl tRNA synthetase (TcYRS) _High Tyrosine SOP; format: functional; conditions: 30 µM; further: in the data most compounds retested in dose-response had high values
T4 sequence (whole entry): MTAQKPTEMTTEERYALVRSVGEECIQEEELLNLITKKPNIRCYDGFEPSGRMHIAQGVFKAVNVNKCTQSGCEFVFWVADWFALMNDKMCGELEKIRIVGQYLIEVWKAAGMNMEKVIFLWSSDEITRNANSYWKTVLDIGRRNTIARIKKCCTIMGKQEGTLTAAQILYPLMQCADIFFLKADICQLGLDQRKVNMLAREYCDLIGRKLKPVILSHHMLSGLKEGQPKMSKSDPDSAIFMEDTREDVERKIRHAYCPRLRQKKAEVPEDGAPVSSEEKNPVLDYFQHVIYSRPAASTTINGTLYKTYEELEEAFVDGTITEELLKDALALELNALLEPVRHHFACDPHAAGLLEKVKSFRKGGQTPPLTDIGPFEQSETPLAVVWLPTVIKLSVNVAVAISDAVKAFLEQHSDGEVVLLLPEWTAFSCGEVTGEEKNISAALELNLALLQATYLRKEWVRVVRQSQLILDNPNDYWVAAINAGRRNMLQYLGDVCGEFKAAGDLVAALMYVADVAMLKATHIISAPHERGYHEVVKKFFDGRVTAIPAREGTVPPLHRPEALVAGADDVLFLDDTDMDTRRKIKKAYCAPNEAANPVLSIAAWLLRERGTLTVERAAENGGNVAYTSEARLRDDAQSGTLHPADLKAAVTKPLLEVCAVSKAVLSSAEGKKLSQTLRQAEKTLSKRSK

[10] = molecular target: T4, Tyrosyl-tRNA synthetase, putative (Trypanosoma cruzi (strain CL Brener)); assay: Trypanosoma cruzi tyrosyl tRNA synthetase (TcYRS) SOP; format: functional; conditions: 30 µM
[11] = molecular target: Chromo domain-containing protein 1 (Saccharomyces cerevisiae (strain ATCC 204508 / S288c) (Baker's yeast)) (UniProt P32657); assay: ScCHD-1 Enzyme Inhibition Assay; format: functional; conditions: 30 µM; further: in the data most compounds retested in dose-response had high values
Chromo domain-containing protein 1 (Saccharomyces cerevisiae (strain ATCC 204508 / S288c) (Baker's yeast)), sequence (P32657 whole entry, the tested form may be a part): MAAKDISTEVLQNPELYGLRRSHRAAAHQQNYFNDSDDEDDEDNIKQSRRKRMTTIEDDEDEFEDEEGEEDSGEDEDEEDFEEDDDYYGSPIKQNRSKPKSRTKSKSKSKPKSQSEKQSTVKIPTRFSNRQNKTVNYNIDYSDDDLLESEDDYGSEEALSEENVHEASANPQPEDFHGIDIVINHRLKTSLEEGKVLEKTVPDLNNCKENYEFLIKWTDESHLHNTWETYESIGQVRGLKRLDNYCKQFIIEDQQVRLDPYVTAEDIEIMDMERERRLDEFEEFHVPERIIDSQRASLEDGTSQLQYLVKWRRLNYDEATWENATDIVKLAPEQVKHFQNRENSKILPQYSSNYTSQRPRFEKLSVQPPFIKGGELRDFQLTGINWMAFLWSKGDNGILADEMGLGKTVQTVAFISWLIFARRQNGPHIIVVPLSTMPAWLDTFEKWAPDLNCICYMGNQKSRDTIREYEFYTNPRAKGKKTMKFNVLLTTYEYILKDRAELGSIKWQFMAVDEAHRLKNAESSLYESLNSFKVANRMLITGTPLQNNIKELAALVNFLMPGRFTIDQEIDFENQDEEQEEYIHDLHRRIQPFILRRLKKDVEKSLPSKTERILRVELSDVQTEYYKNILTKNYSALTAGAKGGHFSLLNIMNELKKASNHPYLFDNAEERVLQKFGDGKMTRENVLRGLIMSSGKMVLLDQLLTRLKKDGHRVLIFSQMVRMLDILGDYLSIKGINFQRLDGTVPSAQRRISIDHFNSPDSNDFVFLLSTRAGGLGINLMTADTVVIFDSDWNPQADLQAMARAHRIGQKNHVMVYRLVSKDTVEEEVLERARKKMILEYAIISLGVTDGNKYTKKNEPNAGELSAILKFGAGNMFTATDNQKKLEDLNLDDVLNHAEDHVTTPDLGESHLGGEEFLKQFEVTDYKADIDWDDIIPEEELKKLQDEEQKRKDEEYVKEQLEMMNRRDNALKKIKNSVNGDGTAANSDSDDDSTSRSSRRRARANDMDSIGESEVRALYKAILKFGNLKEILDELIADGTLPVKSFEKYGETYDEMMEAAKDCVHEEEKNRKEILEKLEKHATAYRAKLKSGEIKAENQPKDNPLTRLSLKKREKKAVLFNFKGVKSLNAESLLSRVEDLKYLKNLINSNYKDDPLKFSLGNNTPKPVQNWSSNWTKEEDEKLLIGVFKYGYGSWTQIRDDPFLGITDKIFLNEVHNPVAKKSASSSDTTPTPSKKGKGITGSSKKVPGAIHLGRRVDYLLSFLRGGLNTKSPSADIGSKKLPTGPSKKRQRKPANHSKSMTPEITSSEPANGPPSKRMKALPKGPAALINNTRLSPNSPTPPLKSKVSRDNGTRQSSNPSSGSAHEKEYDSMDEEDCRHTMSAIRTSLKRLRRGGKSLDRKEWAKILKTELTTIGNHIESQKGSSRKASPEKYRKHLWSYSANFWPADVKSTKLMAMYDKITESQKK

| SMILES | Percent Effect [1] [%] | Percent Effect [2] [%] | Percent Effect [3] [%] | Percent Effect [4] [%] | Percent Effect [5] [%] | Percent Effect [6] [%] | Percent Effect [7] [%] | Percent Effect [8] [%] | Percent Effect [9] [%] | Percent Effect [10] [%] | Percent Effect [11] [%] |
| --- | --- | --- | --- | --- | --- | --- | --- | --- | --- | --- | --- |
| O=C(CN(Cc1ccccc1)CC1CCOCC1)Nc1nccs1 | -4.59 | 0 | 0.406 | 1.15 | -4.17 | 0.399 | 4.2 | -3.27 | 6.25 | 11.1 | -0.498 |
| COc1cc(C(=O)N(Cc2cnn(C)c2)C(C)C)ccc1OCC(N)=O | -7.3 | 18.4 | -10.1 | -6.52 | -5.32 | 0 | 10.4 | 9.36 | 0.493 | 6.17 | -2.3 |
| Cn1c(Cn2ccnc2)nnc1C1CCCN(C2CCCCC2)C1 (stereo not given) | -3.14 | 8.11 | 5.59 | 1.26 | 1.93 | 2.38 | 3.1 | -7.16 | 5.82 | 19.5 | -3.83 |
| Cc1nc(C)n(C2CCCN(C(=O)c3ccccc3C)C2)n1 (stereo not given) | -0.244 | 18.2 | -0.257 | -8.82 | -0.881 | 7.37 | 12.5 | 12.5 | 7.62 | 11.8 | -10 |
| COCC1c2c(cnn2CC2CCOCC2)CCN1Cc1ccoc1 (stereo not given) | -3.48 | 8.11 | 4.63 | 0.649 | 1.76 | 4.17 | 16 | -5.7 | 10.9 | 11 | -3.93 |
| Cc1cc(C(=O)N2C[C@@H]3COC[C@]3(COCc3cccnc3)C2)no1 | -2.45 | 33.8 | 4.4 | -2.26 | -3.45 | 3.23 | 7.31 | 4.17 | -2.12 | 8.97 | -5.95 |
| CN1CCN(Cc2ccccc2CNC(=O)c2ccc(Br)cc2F)CC1 | -2.05 | 5.41 | -1.3 | 7.25 | -1.86 | 3.72 | 3.35 | 9.27 | 5.38 | 11.1 | -4.37 |
| Cc1nnc(Nc2cccc(C3CCN(CCO)CC3)n2)s1 | -1.13 | 13.3 | 4.79 | -2.96 | 1.38 | 1.63 | 4.85 | 11.5 | 6.38 | 14.1 | -3.37 |
| Cc1nc(C)n(CC2CCCN(Cc3nc(C4CC4)no3)C2)n1 (stereo not given) | -2.19 | 21.6 | -9.55 | 4.88 | 3.11 | -4.41 | 12.8 | 2.75 | 8.37 | 23.5 | -12.5 |
| CS(=O)(=O)NCC1CCCCN1C(=O)Nc1cccnc1N1CCCC1 (stereo not given) | -15.1 | 13.2 | -38 | 3.6 | 7.89 | 0 | 8.92 | 2.36 | 5.32 | 13 | -19.9 |
